Screens (PubChem)
Compounds with a hit are over-represented: about 1.9% of the library has one in this group of screens.
PABP1 MLLE inh: inhibitors of microRNA-mediated deadenylation, human PABP1 MLLE binding; P11940; GST-MLLE / FITC-PAM2 fluorescence polarization; inhibition, % at 20 µM; actives 0.36% (n = 360,000); in the data active means inhibition above about 35%, passing the limit was not always enough
eIF4H FP inh: inhibitors of RNA binding by human eIF4H; Q15056; actives 0.94% (n = 290,000); inhibition, % at 35 µM; AID 2012; eIF4H fluorescence polarization binding assay;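 further: calls also rest on retests at 20 µM and on dose response follow-up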
14-3-3 Bad inh: disrupts binding of bovine 14-3-3 zeta to phospho-Bad peptide; P63103; TR-FRET 14-3-3zeta/Dy647-pBad peptide displacement, 1 h; inhibition, % at 21.7 µM; actives 0.71% (n = 220,000); AID 781;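 active means inhibition above about 70%, limit read from the data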
PABP FP inh: blocks human PABP binding to poly(A) RNA; P11940; fluorescence polarization; calls only at 35 µM; actives 1% (n = 290,000); AID 2014;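 further: calls also rest on retests at 20 µM and on dose response follow-up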
eIF4E 4G PPI: blocks eIF4E binding to eIF4G. P63073+Q04637. TR-FRET eIF4E-eIF4GI(517-606) binding, 2 h. actives 0.37% (n = 220,000). inhibition, % at 21.7 µM;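 active means inhibition above about 30%, limit read from the data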
Numbers stand for hits; . = inactive; / = not tested or not shown; + = active, no number; [ ] = dose if it differs, or a comment. Unless noted, how the calls were made is not given here.

SMILES | PABP1 MLLE inh | eIF4H FP inh | 14-3-3 Bad inh | PABP FP inh | eIF4E 4G PPI
O=[N+]([O-])c1ccc(S(=O)(=O)Nc2ccc3c(c2)OCCO3)cc1 | 41 | . | / | . | /
O=C(OCC(=O)N1CCCC1=O)C1COc2ccccc2O1 (centres undefined) | . | . | . | . | .
O=C(N/N=C/c1cc(Br)c(Br)o1)C(O)c1ccccc1 (centres undefined) | . | 63.3 | . | . | .
CC(/C=C/c1ccco1)=N/NC(=O)c1ccc(C)nc1 | . | . | . | . | .
CCCN1CCN(S(=O)(=O)c2cn(C)nc2C)CC1 | . | . | / | + | /
Cc1sc2nc(SCC(=O)NCc3ccco3)n(C)c(=O)c2c1C | . | . | . | . | .
C[N+](C)(C)CCN(Cc1ccc(Cl)cc1)c1ccccn1 | . | . | . | + | .
O=C(O)Cc1c[nH]c2cccc(O)c12 | . | 88 | . | + | .
COc1ccccc1-c1cnc(C(O)c2cccc(C)c2C)[nH]1 (centres undefined) | . | / | / | / | /
Cc1cnc(NC(=O)Cc2cccs2)s1 | . | . | . | . | .
CN(C)c1cc2c3ccccc3n(C)c2cc1N | 64 | / | / | / | /
Cc1ccc(S(=O)(=O)N2CCN(C(=O)CC(C)n3cncn3)CC2)cc1C (centres undefined) | . | . | / | . | /
CC1(C)Oc2ccc3ccc(=O)oc3c2[C@H](O)[C@H]1O | . | / | / | / | /
COC(=O)C1=C(O)/C(=C\c2cc(C)n(-c3ccc(F)cc3)c2C)N=C1C | . | . | . | + | .
CC(=O)Nc1ccc(S(=O)(=O)N2CCN(Cc3ccccn3)CC2)cc1 | . | . | 71 | . | .
Cn1c(=O)c2[nH]c(N=NN3CCCCC3)nc2n(C)c1=O | . | / | / | / | /
O=C(Nc1ccccc1)c1ccc2nc(-c3ccco3)c(-c3ccco3)nc2c1 | . | 99.9 | . | + | .
COc1ccc(Br)cc1CN1CCCC(C(=O)N2CCCCC2)C1 (centres undefined) | . | . | 73.2 | . | .
N#CCSc1nnc(CNc2ccc(F)cc2)o1 | 48 | 111 | . | + | .
O=C(CN1CCOCC1)N/N=C/c1ccc(-c2ccc(C(=O)O)cc2)o1 | . | . | . | + | .
CCCCCCCn1c2c(c(=N)c3ccccc31)CCC2 | . | . | . | + | .
c1ccc(-c2nc(NCc3ccco3)c3oc4ccccc4c3n2)cc1 | . | . | 72.6 | . | .
c1ccc2[nH]c(SN3CCOCC3)nc2c1 | / | . | . | . | 44[fluorescence artefact?]
CCCC(=O)N1CCCC1(C)C(=O)Nc1ccc2nc(C)ccc2c1 (centres undefined) | . | / | / | / | /
CC(=O)c1c(C)cc(C)c(CSc2nc(C)cc(=O)[nH]2)c1C | 44 | . | . | . | .
SMILES | PABP1 MLLE inh | eIF4H FP inh | 14-3-3 Bad inh | PABP FP inh | eIF4E 4G PPI
CN(Cc1ccccc1)C(=O)c1cccc(NC(=O)Cc2cccc(NC(=O)C3CCN(C(=O)C4CCC4)CC3)c2)c1 | . | / | / | / | /
CCCCCCC1CC(=CN(C)C)C(=O)O1 (centres undefined) | . | / | / | / | /
O=C(Oc1ccc[nH]c1=O)c1cc([N+](=O)[O-])cc([N+](=O)[O-])c1 | . | . | . | + | .
CCCS(=O)(=O)c1cscc1NC(=O)c1c(-c2c(F)cccc2Cl)noc1C | . | . | . | . | .
COc1ccccc1NC(=O)NC1CCS(=O)(=O)C1 (centres undefined) | . | . | / | . | /
COc1cc(CNCc2ccncc2)cc(Br)c1OCc1ccccc1F | . | . | 83 | . | .
COCCN(C(=O)CSc1ccc2c(c1)OCCO2)c1c(N)n(CC(C)C)c(=O)[nH]c1=O | 42 | / | / | / | /
CC[n+]1ccccc1/C=C/Nc1ccccc1 | . | . | . | + | .
COC(=O)c1cc(CNC(=O)c2ccc(N3CCCC3)c([N+](=O)[O-])c2)ccc1OC | . | . | / | + | /
CCc1ccc(N(CC(=O)NCc2ccc(F)cc2)C(=O)c2csnn2)cc1 | . | . | . | . | .
Cc1c(OC(=O)c2ccc([N+](=O)[O-])cc2)c2c(c[n+]1C)COC(C)(C)OC2 | . | . | . | . | 41[fluorescence artefact?]
CCOc1ccc(C(Nc2ccc(C)cc2)P2(=O)OCCCO2)cc1 (centres undefined) | . | . | . | . | .
